A word on the inhibition: it is the change of the read-out against control, counted positive when it falls.

The values below come from ChEMBL document CHEMBL1961873, “Compounds: GSK PKIS; Assays: Nanosyn kinase panel” (2012).

The test system of assay [1] is Epidermal growth factor receptor (Homo sapiens), P00533 [T790M]. The conditions noted are these: at 1 µM.
In assay [2] the test system is Epidermal growth factor receptor (Homo sapiens), P00533 [L858R,T790M]. Conditions: at 0.1 µM.
Assay [3] has the same test system. The conditions noted are these: at 1 µM.
For assay [4], the target named is Ephrin type-A receptor 2 (Homo sapiens) (UniProt P29317). Conditions: at 0.1 µM.
The target is the same in assay [5]. Conditions: at 1 µM.
Assay [6] concerns the target T1, Ephrin type-A receptor 3 (Homo sapiens) (UniProt P29320).
T1 sequence (whole entry): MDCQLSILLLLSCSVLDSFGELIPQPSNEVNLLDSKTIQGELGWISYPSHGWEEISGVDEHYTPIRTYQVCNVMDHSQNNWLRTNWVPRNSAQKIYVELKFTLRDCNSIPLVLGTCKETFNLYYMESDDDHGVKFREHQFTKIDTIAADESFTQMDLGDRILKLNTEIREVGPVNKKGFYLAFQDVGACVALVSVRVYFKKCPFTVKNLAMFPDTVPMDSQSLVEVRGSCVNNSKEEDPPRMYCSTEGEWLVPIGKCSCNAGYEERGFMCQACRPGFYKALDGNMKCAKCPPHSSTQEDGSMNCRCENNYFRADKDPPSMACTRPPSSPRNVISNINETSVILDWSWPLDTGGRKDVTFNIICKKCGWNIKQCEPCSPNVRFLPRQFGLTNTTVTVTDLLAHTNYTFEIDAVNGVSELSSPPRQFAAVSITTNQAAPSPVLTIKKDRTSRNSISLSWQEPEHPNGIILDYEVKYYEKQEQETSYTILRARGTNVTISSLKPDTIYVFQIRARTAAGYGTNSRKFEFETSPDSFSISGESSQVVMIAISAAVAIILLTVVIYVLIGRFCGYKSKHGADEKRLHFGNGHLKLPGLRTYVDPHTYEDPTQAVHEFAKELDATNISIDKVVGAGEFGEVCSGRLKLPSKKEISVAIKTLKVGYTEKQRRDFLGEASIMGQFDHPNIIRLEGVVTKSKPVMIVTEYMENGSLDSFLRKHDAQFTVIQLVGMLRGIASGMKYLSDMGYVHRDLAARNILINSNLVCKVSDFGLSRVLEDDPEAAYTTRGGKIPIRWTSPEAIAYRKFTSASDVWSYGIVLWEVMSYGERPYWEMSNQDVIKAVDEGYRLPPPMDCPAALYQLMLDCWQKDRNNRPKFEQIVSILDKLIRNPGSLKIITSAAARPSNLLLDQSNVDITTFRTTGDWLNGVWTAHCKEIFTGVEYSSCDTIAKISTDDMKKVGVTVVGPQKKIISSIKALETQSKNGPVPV
Conditions: at 0.1 µM.

For assay [7], the target named is T1, Ephrin type-A receptor 3 (Homo sapiens). Conditions: at 1 µM.
The target of assay [8] is Ephrin type-A receptor 4 (Homo sapiens) (UniProt P54764). Conditions: at 0.1 µM.
Sequence of Ephrin type-A receptor 4 (Homo sapiens) (P54764 whole entry): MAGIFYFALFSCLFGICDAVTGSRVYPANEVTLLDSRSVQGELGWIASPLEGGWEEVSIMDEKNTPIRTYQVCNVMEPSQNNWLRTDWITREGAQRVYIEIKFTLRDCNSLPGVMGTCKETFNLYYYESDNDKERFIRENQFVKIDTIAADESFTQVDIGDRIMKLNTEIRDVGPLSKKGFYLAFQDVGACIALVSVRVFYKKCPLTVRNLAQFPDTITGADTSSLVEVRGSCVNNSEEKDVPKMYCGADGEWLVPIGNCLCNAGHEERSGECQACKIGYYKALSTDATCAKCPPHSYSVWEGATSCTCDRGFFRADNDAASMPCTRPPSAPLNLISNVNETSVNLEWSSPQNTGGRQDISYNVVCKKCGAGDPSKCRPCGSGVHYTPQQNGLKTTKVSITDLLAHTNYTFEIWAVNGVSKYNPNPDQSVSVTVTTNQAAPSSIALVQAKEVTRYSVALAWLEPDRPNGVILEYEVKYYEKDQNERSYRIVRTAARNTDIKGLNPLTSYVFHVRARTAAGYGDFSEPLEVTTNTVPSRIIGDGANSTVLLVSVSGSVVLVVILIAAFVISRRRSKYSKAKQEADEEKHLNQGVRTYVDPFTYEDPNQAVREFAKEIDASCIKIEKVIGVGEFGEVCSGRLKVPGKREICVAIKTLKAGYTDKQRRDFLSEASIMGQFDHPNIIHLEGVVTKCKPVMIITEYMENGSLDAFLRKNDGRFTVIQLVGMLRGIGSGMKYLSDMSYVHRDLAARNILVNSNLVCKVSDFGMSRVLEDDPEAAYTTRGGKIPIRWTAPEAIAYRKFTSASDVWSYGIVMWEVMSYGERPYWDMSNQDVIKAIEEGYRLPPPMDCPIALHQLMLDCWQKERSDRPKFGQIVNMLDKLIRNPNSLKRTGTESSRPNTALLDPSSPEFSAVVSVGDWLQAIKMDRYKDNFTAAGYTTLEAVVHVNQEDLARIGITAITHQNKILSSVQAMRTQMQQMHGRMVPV
Assay [9] has the same target. Conditions: at 1 µM.
The target in assay [10] is T2, Ephrin type-B receptor 2 (Homo sapiens) (UniProt P29323).
T2 sequence (whole entry): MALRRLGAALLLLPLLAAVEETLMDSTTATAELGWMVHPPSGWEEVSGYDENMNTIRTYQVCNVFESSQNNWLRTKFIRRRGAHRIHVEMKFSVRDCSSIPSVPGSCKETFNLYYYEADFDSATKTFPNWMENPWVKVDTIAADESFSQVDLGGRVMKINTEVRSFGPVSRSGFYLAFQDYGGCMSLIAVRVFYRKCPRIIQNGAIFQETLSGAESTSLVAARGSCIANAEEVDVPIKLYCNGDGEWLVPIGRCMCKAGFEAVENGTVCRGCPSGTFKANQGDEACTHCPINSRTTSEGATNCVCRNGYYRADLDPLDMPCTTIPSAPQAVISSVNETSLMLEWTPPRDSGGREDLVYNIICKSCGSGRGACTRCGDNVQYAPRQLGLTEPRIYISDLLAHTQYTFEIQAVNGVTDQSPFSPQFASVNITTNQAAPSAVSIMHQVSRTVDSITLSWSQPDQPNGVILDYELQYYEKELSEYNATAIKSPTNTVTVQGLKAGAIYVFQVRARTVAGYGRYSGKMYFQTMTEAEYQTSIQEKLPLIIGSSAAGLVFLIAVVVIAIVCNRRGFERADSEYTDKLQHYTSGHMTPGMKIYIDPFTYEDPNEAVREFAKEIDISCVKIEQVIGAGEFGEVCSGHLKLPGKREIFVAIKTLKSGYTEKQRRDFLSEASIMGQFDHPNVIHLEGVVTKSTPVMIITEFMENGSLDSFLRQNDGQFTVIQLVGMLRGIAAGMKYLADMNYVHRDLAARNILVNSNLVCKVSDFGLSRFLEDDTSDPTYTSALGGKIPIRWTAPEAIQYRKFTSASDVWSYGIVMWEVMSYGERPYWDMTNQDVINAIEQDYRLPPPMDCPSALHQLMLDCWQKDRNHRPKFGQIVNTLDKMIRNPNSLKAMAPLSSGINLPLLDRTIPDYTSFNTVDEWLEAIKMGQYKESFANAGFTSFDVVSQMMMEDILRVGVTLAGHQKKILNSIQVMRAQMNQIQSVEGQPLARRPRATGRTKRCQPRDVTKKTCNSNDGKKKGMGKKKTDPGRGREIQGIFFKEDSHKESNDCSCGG
Conditions: at 0.1 µM.

Assay [11] concerns the target T2, Ephrin type-B receptor 2 (Homo sapiens). The conditions noted are these: at 1 µM.
Assay [12] concerns the target T3, Ephrin type-B receptor 3 (Homo sapiens) (UniProt P54753).
T3 sequence (whole entry): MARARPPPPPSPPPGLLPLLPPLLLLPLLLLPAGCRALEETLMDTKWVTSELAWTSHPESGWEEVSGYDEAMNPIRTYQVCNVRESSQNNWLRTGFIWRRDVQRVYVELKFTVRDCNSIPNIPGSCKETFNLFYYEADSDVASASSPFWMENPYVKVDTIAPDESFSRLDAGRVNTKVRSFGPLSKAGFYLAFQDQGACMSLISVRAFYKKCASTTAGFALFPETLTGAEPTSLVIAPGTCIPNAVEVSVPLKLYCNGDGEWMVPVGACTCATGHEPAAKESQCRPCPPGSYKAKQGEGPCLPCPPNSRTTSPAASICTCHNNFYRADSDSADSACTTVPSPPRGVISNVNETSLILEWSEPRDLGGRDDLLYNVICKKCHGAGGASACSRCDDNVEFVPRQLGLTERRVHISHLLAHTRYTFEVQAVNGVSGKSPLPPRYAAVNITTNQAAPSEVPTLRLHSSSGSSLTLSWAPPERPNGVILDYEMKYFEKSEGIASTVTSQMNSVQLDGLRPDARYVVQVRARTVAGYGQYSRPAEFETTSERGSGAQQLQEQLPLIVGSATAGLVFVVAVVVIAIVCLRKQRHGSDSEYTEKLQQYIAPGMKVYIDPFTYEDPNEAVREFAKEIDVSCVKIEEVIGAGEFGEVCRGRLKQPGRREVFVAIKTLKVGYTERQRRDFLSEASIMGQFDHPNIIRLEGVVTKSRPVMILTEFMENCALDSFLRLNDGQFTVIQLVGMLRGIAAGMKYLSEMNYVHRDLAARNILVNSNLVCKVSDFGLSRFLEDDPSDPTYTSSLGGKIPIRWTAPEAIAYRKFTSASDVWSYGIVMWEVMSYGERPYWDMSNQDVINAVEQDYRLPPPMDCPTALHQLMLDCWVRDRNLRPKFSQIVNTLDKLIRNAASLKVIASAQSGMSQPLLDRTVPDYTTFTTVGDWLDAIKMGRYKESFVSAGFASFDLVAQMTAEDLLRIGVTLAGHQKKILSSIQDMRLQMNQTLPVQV
The conditions noted are these: at 0.1 µM.

Assay [13] deals with T3, Ephrin type-B receptor 3 (Homo sapiens). The conditions noted are these: at 1 µM.
Assay [14] deals with T4, Ephrin type-B receptor 4 (Homo sapiens) (UniProt P54760).
T4 sequence (whole entry): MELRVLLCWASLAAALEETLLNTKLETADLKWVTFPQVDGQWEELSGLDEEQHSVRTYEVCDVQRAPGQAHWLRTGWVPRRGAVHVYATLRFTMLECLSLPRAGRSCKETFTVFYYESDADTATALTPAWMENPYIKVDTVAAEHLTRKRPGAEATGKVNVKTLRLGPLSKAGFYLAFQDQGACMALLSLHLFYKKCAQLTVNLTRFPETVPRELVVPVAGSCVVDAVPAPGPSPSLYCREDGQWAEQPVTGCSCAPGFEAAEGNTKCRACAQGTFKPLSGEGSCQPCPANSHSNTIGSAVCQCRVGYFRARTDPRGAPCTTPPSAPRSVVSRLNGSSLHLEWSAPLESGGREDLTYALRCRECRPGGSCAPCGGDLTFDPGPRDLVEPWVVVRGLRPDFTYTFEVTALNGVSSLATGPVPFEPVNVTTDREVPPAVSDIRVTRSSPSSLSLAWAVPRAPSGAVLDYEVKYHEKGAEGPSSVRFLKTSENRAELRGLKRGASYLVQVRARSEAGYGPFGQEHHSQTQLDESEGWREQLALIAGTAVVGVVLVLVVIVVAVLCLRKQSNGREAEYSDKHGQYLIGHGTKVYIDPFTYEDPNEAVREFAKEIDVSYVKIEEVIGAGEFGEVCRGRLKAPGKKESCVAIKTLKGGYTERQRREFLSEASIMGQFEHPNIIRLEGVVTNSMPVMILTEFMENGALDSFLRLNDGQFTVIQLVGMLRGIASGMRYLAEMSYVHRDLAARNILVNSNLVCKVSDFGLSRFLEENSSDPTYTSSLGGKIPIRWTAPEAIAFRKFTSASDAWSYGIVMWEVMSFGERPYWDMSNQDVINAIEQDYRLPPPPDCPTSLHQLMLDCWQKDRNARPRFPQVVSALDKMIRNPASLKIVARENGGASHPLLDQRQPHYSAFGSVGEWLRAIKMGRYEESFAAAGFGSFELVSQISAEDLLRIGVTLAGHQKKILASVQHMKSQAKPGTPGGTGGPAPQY
Conditions: at 0.1 µM.

The target of assay [15] is T4, Ephrin type-B receptor 4 (Homo sapiens). The conditions noted are these: at 1 µM.
Assay [16] deals with Receptor tyrosine-protein kinase erbB-2 (Homo sapiens) (UniProt P04626). Conditions: at 0.1 µM.
Sequence of Receptor tyrosine-protein kinase erbB-2 (Homo sapiens) (P04626 whole entry): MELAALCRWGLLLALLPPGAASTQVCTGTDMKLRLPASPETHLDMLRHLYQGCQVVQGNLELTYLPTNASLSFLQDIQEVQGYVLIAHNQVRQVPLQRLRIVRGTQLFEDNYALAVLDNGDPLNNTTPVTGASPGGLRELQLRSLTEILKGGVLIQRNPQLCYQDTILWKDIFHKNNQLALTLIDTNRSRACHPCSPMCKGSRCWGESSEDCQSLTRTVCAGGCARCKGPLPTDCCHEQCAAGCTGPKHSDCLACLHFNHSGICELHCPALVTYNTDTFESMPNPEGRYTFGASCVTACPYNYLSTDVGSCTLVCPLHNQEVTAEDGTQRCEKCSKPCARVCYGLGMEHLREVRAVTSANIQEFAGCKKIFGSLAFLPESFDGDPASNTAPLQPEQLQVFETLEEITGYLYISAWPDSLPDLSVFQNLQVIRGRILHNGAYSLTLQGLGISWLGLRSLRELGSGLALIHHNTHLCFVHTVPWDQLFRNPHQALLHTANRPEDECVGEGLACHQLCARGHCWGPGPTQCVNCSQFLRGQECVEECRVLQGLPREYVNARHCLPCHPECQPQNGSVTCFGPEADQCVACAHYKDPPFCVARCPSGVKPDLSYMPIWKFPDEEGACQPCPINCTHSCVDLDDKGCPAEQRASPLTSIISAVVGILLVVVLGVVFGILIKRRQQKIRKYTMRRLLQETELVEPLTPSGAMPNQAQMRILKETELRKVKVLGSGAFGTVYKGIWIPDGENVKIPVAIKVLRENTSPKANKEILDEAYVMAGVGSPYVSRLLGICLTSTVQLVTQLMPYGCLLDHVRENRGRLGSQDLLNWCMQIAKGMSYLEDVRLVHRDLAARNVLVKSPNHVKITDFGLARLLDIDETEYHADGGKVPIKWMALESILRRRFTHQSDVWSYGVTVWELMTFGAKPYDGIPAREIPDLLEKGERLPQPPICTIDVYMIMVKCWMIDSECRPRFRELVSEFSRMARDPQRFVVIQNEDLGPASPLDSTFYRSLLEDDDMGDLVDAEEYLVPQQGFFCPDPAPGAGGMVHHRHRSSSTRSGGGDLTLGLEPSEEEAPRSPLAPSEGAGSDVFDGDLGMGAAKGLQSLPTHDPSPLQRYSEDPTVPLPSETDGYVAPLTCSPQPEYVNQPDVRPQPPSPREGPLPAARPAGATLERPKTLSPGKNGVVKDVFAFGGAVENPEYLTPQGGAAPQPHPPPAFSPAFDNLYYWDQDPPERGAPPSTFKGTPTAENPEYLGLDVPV
Assay [17] has the same target. The conditions noted are these: at 1 µM.
For assay [18], the target named is Receptor tyrosine-protein kinase erbB-4 (Homo sapiens) (UniProt Q15303). Conditions: at 0.1 µM.
Sequence of Receptor tyrosine-protein kinase erbB-4 (Homo sapiens) (Q15303 whole entry): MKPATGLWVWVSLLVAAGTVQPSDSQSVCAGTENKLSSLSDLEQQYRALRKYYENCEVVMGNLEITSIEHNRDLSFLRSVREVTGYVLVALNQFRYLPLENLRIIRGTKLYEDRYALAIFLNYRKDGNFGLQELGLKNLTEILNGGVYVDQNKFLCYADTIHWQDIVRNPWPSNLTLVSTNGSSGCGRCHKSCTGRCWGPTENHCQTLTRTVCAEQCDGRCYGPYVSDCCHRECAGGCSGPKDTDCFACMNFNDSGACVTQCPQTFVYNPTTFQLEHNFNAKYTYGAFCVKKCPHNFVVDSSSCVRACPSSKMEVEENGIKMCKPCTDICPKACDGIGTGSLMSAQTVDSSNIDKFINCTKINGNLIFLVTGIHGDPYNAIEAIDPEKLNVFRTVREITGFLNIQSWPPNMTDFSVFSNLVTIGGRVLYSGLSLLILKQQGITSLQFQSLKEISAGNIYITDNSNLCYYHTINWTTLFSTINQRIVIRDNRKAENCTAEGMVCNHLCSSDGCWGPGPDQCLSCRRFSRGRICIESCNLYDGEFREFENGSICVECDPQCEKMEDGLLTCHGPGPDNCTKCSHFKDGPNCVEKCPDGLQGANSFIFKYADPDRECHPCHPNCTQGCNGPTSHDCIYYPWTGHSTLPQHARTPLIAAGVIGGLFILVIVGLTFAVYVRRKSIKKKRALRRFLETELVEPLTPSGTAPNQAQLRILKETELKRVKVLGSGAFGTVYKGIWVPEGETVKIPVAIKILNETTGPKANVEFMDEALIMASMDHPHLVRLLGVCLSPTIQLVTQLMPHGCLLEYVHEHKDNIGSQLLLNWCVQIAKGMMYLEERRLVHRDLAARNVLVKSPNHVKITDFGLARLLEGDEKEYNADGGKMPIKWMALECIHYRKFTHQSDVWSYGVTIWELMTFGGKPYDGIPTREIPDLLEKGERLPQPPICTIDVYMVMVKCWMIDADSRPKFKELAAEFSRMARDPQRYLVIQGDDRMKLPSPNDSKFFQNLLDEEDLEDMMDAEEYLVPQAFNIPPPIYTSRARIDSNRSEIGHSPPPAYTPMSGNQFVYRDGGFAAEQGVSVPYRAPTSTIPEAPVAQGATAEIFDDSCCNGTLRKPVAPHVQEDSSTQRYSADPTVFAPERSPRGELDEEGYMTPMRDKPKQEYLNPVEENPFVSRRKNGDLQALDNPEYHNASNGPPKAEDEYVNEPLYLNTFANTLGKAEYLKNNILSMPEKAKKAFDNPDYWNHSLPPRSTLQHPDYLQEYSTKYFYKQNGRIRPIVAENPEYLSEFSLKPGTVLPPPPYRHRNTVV
Assay [19] has the same target. The conditions noted are these: at 1 µM.
Assay [20] concerns the target Tyrosine-protein kinase Fer (Homo sapiens) (UniProt P16591). The conditions noted are these: at 0.1 µM.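 Further: reported figures are averaged percent inhibition of FER.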

Sequence of Epidermal growth factor receptor (Homo sapiens), P00533 [L858R,T790M] (P00533 whole entry T790M/L858R, looked up): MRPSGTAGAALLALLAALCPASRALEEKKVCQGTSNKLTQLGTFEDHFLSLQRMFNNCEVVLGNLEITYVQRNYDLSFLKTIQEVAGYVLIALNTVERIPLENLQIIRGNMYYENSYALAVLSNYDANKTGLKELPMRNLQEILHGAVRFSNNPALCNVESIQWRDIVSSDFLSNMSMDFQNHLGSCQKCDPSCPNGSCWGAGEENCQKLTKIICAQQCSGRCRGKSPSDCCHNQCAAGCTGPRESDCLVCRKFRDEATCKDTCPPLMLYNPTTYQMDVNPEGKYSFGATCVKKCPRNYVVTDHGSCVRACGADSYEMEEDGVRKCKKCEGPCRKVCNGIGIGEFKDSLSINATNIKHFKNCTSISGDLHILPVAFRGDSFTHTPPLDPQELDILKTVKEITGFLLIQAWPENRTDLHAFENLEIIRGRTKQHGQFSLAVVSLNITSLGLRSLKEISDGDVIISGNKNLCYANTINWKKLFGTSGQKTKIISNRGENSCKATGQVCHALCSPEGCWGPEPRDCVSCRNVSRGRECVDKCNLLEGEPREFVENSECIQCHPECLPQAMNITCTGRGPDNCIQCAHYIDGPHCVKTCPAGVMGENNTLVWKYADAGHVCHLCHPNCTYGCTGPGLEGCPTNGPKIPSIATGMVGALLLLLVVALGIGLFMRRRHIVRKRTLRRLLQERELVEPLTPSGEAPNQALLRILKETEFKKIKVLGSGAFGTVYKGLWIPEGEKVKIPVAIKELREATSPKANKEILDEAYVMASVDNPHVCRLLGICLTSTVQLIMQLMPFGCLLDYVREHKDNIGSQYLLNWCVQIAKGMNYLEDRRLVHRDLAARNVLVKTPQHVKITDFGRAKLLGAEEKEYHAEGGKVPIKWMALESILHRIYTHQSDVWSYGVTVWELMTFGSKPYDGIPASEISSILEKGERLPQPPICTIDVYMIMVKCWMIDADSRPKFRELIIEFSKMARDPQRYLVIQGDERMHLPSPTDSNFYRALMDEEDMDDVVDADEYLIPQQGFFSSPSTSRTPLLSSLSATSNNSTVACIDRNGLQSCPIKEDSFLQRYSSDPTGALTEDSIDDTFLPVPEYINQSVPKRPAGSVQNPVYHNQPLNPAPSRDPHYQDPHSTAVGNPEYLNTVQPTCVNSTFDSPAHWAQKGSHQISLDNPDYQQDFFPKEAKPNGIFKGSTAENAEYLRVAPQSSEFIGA

As to `COc1cc(Nc2nccc(Nc3ccc4c(C)n[nH]c4c3)n2)cc(OC)c1OC`, the inhibition in assay [1] came to 5.15%; in assay [2] it was 4.13%; in [3], 20.9%; in [4], 28%; in assay [5], 71%; in [6], 6.23%. The inhibition was found to be 15.3% in assay [7]; 41.4% in [8]; 75.2% in assay [9]; 19.3% in assay [10]; 65.5% in assay [11]; 2.52% in assay [12]. Also, the inhibition in assay [13] is 0.24%; in assay [14], 11.2%; in assay [15], 54.8%; in assay [16], -1.05%; in assay [17], 0.32%; in assay [18], 11.9%. Besides, the results for the inhibition in assay [19] and in assay [20] were 27.6% and 6.42%, respectively.
`COc1cc2c(cc1Nc1nc(Nc3ccsc3C(N)=O)c3cc[nH]c3n1)N(C(=O)CN(C)C)CCC2(C)C`: the inhibition in assay [1] stood at 70.8%; in assay [2] it was 51.9%; in assay [3] it was 84.7%; in assay [4], 1.53%; in [5], 0.81%; in assay [6], 4.65%. The inhibition in [7] was 4.34%; in assay [8], 7.86%; in assay [9], 6.49%; in assay [10], 6.01%; in assay [11] it was 9.01%; in assay [13], -7.19%. For the same compound, the inhibition in assay [14] is 2.71%; in assay [15], 2.72%; in assay [16], 2.91%; in assay [17] it was -0.07%; in assay [18], 14.2%; in assay [19] it was 36.4%. For the same compound, the inhibition in assay [20] worked out at 95.5%.
`COc1cc(/C=N/Nc2ncnc3[nH]ncc23)ccc1O`: the inhibition in [1] is 4.2%; in assay [2] it was -0.56%; in assay [3] it was 5.5%; in assay [4], 6.02%; in assay [5], 21%; in [6], 5.55%. The inhibition in [7] was found to be 16.5%; in [8], 14.9%; in assay [9], 55.3%; in assay [10] it was 11.7%; in assay [11], 38.7%; in assay [12], 3.99%. In addition, the inhibition in assay [13] stood at 5.19%; in [14], 5.34%; in assay [15] it was 20.9%; in assay [16] it was 2.03%; in assay [17] it was 4.08%; in assay [18], 13.4%. Further, the inhibition in assay [19] came out at 21.1%; in [20], 3.03%.
